# From PubChem
# RGS12 GoLoco inh – blocks human Gai1 binding to RGS12 GoLoco peptide, red readout; P63096; Gai1:RGS12 GoLoco peptide FP, rhodamine, 10 min; Potency, µM (highest dose often 61.6 µM), for inactives: top-dose activity, negative = inhibition, most hits filed as inhibitors; hit rate 0.44% among 230,000; AID 880; active = well fitted inhibition curve with a large enough effect, not every such curve was filed as active; inactive = no such curve, though single readings can be large or run the other way; also: % is scaled to controls: 0 for no effect and ±100 for the full control effect; nearly all actives have a fitted effect of over 30% in size
# BRCA1 expr act – activators of BRCA1 expression | MCF7-BRCA1-FFLuc reporter, luminescence, 48 h; response scale: scaled: vehicle 0%, 10 µM genistein 100% | Potency, µM (doses to about 46.1 µM), inactives show top-dose activation, actives largely listed as activators | hit rate 1.1% among 380,000; also: nearly all actives have a fitted effect of over 80% in size
#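 MCF7 cells carrying a BRCA1-firefly luciferase reporter (2000 cells/well, phenol-red free MEM) were attached for 2 h at 37 °C, then given compounds for 48 h. Luminescence was read 15 min after luciferase reagent; activity normalized to genistein (10 microM) and DMSO.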
# ERG-DNA inh – inhibitors of human ERG Ets domain-DNA interaction | P11308 | fluorescence polarization, His-ERG Ets domain / labelled DNA | Potency, µM (highest dose often 76.9 µM), inactives show at the top dose FP activity, negative = inhibition, actives largely listed as inhibitors | hit rate 0.028% among 370,000; active = well fitted inhibition curve with a large enough effect in the polarisation, with a control signal flat; inconclusive = small, poorly fitted or top-dose-only effect, or effect the other way, or a change in a side signal; inactive = no such curve, though single readings can be large or run the other way; the % refers to the polarisation;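 also: polarization taken with two DNA probes labelled with fluorescein and Texas red; % of control where 0% means no effect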
# Target sequence (P11308 whole entry, looked up, the tested form may be a part): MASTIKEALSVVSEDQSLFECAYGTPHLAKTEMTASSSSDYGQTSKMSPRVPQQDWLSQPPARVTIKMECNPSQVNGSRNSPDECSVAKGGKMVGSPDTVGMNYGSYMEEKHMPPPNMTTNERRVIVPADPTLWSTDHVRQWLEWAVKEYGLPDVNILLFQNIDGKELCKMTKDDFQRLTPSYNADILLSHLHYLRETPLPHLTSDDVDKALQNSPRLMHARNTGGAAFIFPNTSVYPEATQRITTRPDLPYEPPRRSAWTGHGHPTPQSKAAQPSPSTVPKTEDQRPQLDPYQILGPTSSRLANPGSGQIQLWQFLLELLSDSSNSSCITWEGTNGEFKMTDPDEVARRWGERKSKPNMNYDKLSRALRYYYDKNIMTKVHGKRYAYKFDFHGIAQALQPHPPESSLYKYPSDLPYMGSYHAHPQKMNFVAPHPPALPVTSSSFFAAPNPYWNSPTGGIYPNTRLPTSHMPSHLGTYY
#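 His-tagged ERG Ets domain (1 uM in the protein solution; 300mM KCl, 50mM Tris-HCl, 1mM EDTA, 1mM DTT, pH 7.5) received compound, then a probe mix of 5 nM fluorescein-DNA and 100nM Texas-615-DNA. Fluorescence polarization was read for both dyes.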
# Apoferritin bind – binds horse apoferritin like a general anesthetic; P02791; AID 485281; Potency, µM (doses to about 77.5 µM), for the others: top-dose activity change, negative = displacement, usual class: inhibitors; hit rate 0.074% among 350,000; apoferritin/1-aminoanthracene competitive binding, fluorescence; also: % is scaled to controls: 0 for no effect and ±100 for the full control effect; nearly all actives have a fitted effect of over 20% in size
# Target sequence (P02791 2-175 limits assumed): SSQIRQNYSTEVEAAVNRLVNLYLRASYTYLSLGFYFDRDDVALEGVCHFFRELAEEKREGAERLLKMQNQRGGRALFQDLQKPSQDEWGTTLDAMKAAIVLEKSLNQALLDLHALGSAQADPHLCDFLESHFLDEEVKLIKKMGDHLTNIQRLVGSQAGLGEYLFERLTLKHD
#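 Horse-spleen apoferritin (10 uM) was mixed with 50% saturated 1-aminoanthracene in PBS, exposed to compounds for 10 min at room temperature, and read for fluorescence (ex 380 nm, em 535 nm). Competitive displacement was fitted with a four-parameter Hill equation.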
# An asterisk follows results filed as active; i = inactive; ? = inconclusive; . = no result given; ! = a repeat was not active; [ ] = another dose, or the depositor's remark. In the library only some 1.2% were active in any assay of this set; here they are far more common. Unless noted, calls follow the shape of the dose curve; as a rule, active = well fitted curve in the direction sought with a large enough effect; inconclusive = small, poorly fitted or top-dose-only effect, or another doubt; inactive = no such curve, though single readings can be large; an effect the other way counts as inactive or inconclusive. Potency is read from the fitted curve at half-maximal effect.
SMILES,RGS12 GoLoco inh,BRCA1 expr act,ERG-DNA inh,Apoferritin bind
CC(C)c1ccc(N2C=Nc3ccc(C(C)C)cc3C2)cc1,0%,-1%,15%,-17%
COC(CNC(=O)c1ccc2c3c(onc13)-c1ccccc1C2=O)OC,10µM*,-100%,16%,-9%
O=C(CCSCc1cccc(Cl)c1)N1CCN(c2ccc(Cl)cc2)CC1,.,.,4%,73%
COc1ccc(/C=N/n2c(N)nc3ccccc32)cc1OC,3%,55%,-4%,-17%
O=C(OCc1ccccc1F)c1ccc2c(c1)-c1ccccc1C2=O,5%,7.1µM*,-7%,-8%
Cc1cc(C(=O)Nc2cnc3ccccc3c2)ccc1[N+](=O)[O-],1%,3.2µM*,1%,-5%
Cc1cc(NC(=O)c2ccc(NC(=O)C3CCCO3)cc2)ccc1Br (stereo not given),.,1.1µM*,-19%,-8%
CN1C(=O)CSc2ccc(NC(=O)Nc3ccccn3)cc21,27%,4µM*,5%,-6%
Cc1cc(C)c2nc(N3CCC(C(=O)NCc4cccnc4)CC3)sc2c1,-2%,40%,2%,-19%
CCc1noc(C)c1C(=O)NCCc1ccccc1,.,10µM*,2%,.
CC(C)N=c1cc2n(-c3ccc(Cl)cc3)c3ccccc3nc-2cc1Nc1ccc(Cl)cc1,10µM*,0%,?,-6%[29.3 µM]
C[N+]1(CC(=O)c2ccc(O)c(O)c2)CCOCC1,.,6%,.,.
O=[N+]([O-])c1ccc(/C=C2\C=Cc3ccccc32)cc1,.,42%,.,.
O=C(c1cc2sccc2n1Cc1ccccc1)N1CCCc2ccccc21,-8%,-40%,-3%,2%
Nc1c(S(=O)(=O)O)cc(Nc2cccc(S(N)(=O)=O)c2)c2c1C(=O)c1ccccc1C2=O,1%[14.2 µM],.,.,.
COc1ccc2oc(=O)c(-c3nnc(N)s3)cc2c1,14%,14µM*,-7%,263%
Cc1ccccc1CSCc1nc(N)nc(Nc2ccccc2C)n1,-11%,11µM*,-9%,0%
N/C(=N\OC(=O)/C=C/c1ccccc1)c1ccc(Cl)cc1,-16%,49%,-4%,8%
C/C(=N\NC(=O)c1cccs1)c1c(O)cc(C)oc1=O,.,3.5µM*,25%,-18%
Oc1ccc(-c2csc(Nc3ncccn3)n2)c(O)c1,4%,4.5µM*,15%,-2%
O=c1oc2c(O)c(O)cc3c(=O)oc4c(O)c(O)cc1c4c23,28µM*!,1%,5%,4%
Clc1ccc(SCc2cn3cccnc3n2)cc1,-7%,78%,.,?
CSc1cccc(NC(N)=O)c1,5%,4%,1%,-12%
CC12C=C(/C=C/c3ccc(Br)cc3)C(C)(C1)C(c1ccc(Br)cc1)CC2=O (stereo not given),.,.,.,7%[15.3 µM]
c1ccc(CCNc2nc(-c3cccnc3)cs2)cc1,0%,8.9µM*,.,-3%
SMILES,RGS12 GoLoco inh,BRCA1 expr act,ERG-DNA inh,Apoferritin bind
O=C(Nc1ccc2nc(-c3ccc(Br)o3)[nH]c2c1)c1ccco1,14%,6.3µM*,-2%,6%
CCN(CC)C(=O)c1cc2c(=O)c3cc(Cl)ccc3oc2nc1C,94%,?,7%,0%
Cc1cc(NC(=O)Nc2ccc(F)cc2)no1,2%,40%,9%,-5%
O=C(NCc1ccccc1Br)c1cnc2sc(N3CCCCCC3)nn2c1=O,.,.,-6%,4%
CCN(CC)CCCNc1oc(/C=C/c2ccc(OC)c(OC)c2)nc1C#N,.,.,6%,69%
O=C(NCc1ccc(F)cc1)c1c2c(nc3ccccc13)CCC2,17%,14µM*,10%,-11%
CCCCc1ccc(-c2nc(N)n[nH]2)cc1,9%,7.9µM*,3%,?
O=C(c1cccc(Cl)c1Cl)N(Cc1ccco1)Cc1cccs1,.,-18%,.,.
CCCCCCOc1ccc(CC(=O)O)cc1,.,10%,.,.
C=C1C=C(C(F)F)n2ncc(C(=O)N3CCN(c4ccccc4)CC3)c2N1,.,0%,.,.
O=c1cc(-c2ccco2)oc2ccccc12,.,77%,-1%,.
COc1cccc(-c2nc(COc3ccc(Cl)cc3Cl)no2)c1,12%,28%,5%,-15%
O=[N+]([O-])c1ccc(C=NN2CCOCC2)s1,.,5%,.,.
CC(=O)c1ccc(OCc2cc(C(=O)N(C)Cc3ccccn3)no2)cc1,.,?,1%,-23%
Cc1cccc2c(=O)[nH]c3c(-c4nc(-c5ccc(Cl)cc5)cs4)c(O)cn3c12,.,1%,.,.
COc1ccc(OC)c(-c2c3cc(O)c(=O)cc-3oc3cc(O)c(O)cc23)c1,10µM*,-85%,i,112%
CC1CC(OCC(O)C[N+]2(C)CCOCC2)CC(C)(C)C1 (stereo not given),2.2µM*,-1%,7%,-4%
C[N+](C)(C)CCCCCCC(=O)/C=N/O,1.8µM*,-2%,7%,-8%
Cc1c2cccn2cc[n+]1C,8.9µM*,-2%,-1%,70%
Clc1cccc(CNc2ccn3nc(-c4cccs4)cc3n2)c1,.,8.9µM*,.,.
O=C(COc1ccccc1)Nc1nc2ccccc2[nH]1,-6%,13µM*,4%,-14%
Cc1ccc(OCCCN2C(=O)C(=O)c3cccc(C)c32)cc1,-12%,0%,-8%,?
CCOC(=O)c1cnc(SCCc2ccccc2)nc1N,19%,?,-21%,-24%
N/C(CS(=O)(=O)c1ccccc1)=N\OC(=O)c1ccc(F)cc1,.,11µM*,-6%,-10%
O=C(Nc1ncc(Cc2ccccc2Cl)s1)C1CCCO1 (stereo not given),5%,4.5µM*,5%,-1%
SMILES,RGS12 GoLoco inh,BRCA1 expr act,ERG-DNA inh,Apoferritin bind
Cc1cc(C(=O)Nc2ccc(N3CCCC3)c(Cl)c2)ccc1[N+](=O)[O-],-11%,10µM*,3%,4%
C#CCn1cc(/C=N/NC(=O)COc2cccc3cccnc23)c2ccccc21,0.79µM*,2%,-3%,-11%
Cc1ccc(NC(=O)CSc2nccn2Cc2ccccc2)cc1C,.,8.9µM*,7%,?
Cc1cccc(/C(N)=N/OC(=O)CCc2ccccc2)c1,.,13µM*,.,?
CSc1nsc(N/N=C/c2ccc3c(c2)OCO3)c1C#N,16%,4µM*,3%,-5%
COc1cccc(C(=O)NC(=O)Nc2cc(C)on2)c1,9%,7.9µM*,-3%,-6%
Cc1ccccc1Oc1ccc(Oc2ccccc2C)nn1,-5%,7.1µM*,.,-16%
CC(=O)c1ccc(NC(=O)Nc2cccc(Cl)c2)cc1,11%,7.1µM*,2%,-15%
CCOC(=O)CSc1nc2sc3c(c2c(=O)n1Cc1ccccc1)CC(C)CC3 (stereo not given),.,.,-15%,-8%
O=C(CCC(=O)c1ccc(Cl)cc1)OCC(=O)c1ccccc1,3%,16%,0%,13µM*
C[C@H]1Cc2c(-c3ccccc3)nc3c(c2CO1)CN(C(=O)C1CCCCC1)CC3,2%[14.2 µM],.,.,.
Brc1ccc(/C=C2\C=Cc3ccccc32)cc1,.,-1%,.,.
